We go through 56 compounds from paper PMC4336329 (PLoS ONE, 2015).

Screen size: about 310,000 compounds; about 14,000 (4.5%) showed an effect of 50% or more. The effect is printed as a negative number. For the sample, strong results were picked, then their nearest neighbours and some compounds at random.
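Further: peak tail current of the secondary pulse compared with the same well before compound.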

In the test the target is human ether-à-go-go-related gene (hERG) potassium channel (human, UniProt Q12809). In words: primary screen, population patch clamp on CHO cells stably expressing hERG; higher = less effect of the substance.
Chain of human ether-à-go-go-related gene (hERG) potassium channel (Q12809 whole entry, looked up): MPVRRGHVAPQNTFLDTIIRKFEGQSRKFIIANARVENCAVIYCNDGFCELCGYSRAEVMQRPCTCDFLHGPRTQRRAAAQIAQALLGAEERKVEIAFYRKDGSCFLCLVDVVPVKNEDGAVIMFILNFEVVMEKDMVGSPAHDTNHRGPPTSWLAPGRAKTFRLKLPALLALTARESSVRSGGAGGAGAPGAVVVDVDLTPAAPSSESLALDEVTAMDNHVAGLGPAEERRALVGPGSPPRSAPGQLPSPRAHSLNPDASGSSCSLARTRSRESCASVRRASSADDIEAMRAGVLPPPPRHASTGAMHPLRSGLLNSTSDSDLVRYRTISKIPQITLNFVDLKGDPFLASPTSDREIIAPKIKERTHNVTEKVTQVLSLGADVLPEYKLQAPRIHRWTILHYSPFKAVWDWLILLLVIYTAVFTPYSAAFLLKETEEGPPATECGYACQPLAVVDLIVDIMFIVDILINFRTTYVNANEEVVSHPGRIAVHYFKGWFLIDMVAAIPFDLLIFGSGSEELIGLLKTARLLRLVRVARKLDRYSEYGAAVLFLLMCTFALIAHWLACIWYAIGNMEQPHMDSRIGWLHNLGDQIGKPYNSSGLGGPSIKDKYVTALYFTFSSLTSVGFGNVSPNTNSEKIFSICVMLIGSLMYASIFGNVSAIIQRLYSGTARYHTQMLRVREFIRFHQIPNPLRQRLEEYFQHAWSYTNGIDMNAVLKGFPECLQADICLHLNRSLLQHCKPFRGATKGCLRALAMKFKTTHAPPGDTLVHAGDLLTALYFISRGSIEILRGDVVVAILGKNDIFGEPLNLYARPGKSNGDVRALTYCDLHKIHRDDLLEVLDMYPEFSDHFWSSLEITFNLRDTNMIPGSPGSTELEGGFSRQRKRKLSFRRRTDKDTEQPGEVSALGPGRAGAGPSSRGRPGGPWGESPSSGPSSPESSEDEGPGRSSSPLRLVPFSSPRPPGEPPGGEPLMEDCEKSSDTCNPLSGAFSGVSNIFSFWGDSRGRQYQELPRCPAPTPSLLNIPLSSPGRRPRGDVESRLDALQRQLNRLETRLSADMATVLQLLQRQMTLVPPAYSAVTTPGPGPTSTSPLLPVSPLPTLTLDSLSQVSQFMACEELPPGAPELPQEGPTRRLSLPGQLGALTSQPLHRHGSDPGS
Turning to `COc1cccc(-n2cc(C(=O)NCCCOC(C)C)c3ccccc3c2=O)c1`, the “hERG current change (%, negative = inhibition) at 10uM” value is reported as -6.95%.

For the compound `COCC(=O)N(CCc1ccc(OC)cc1)Cc1nc2ccccc2c(=O)[nH]1`, the “hERG current change (%, negative = inhibition) at 10uM” value is reported as -2.83%.

`N#Cc1ccc(Oc2ccc(C(F)(F)F)cc2NC(=O)c2ccc(F)cc2)cc1`: the “hERG current change (%, negative = inhibition) at 10uM” value is -70.2%.

As for `O=C1N(Cc2cccc(Cl)c2)C[C@@H]2C[C@@H](c3cccc4ncccc34)N3CCC[C@@]123`, the “hERG current change (%, negative = inhibition) at 10uM” value is -48.8%.

Consider `COc1ccc(Cl)cc1C(=O)OCC(=O)Nc1cccnc1Cl`, for which the “hERG current change (%, negative = inhibition) at 10uM” value is reported as 15.8%.

As to `Cl.Fc1ccc(Nc2nc(NCc3ccco3)c3ccccc3n2)cc1`, the “hERG current change (%, negative = inhibition) at 10uM” value is reported as -37.2%.

As for `COc1ccc2c(c1)C=C(C(=O)NCc1ccc(Cl)cc1)CO2`, the “hERG current change (%, negative = inhibition) at 10uM” value is -67%.

For `COc1cc2c(cc1NC(=O)/C=C/c1ccccc1)oc1ccccc12`, the “hERG current change (%, negative = inhibition) at 10uM” value stood at 18.8%.

In the case of `O=C(c1ccc(Cl)s1)N1CCCC(N2CCN(c3ccc(F)cc3)CC2)C1` (centres unmarked), the “hERG current change (%, negative = inhibition) at 10uM” value is listed as -70.1%.

In the case of `Cc1cc(NC(CC(C)C)C(=O)O)nc(Cc2ccccc2)n1` (centres unmarked), the “hERG current change (%, negative = inhibition) at 10uM” value is 9.96%.

Turning to `CC1(C)CC(=O)CC(C2(O)C(=O)N(Cc3ccccc3)c3ccccc32)O1` (centres unmarked), the “hERG current change (%, negative = inhibition) at 10uM” value is 7.55%.

As for `O=C(C[n+]1cc(-c2ccc(Cl)cc2)n2c1CCC2)N1c2ccccc2Sc2ccccc21.[Cl-]`, the “hERG current change (%, negative = inhibition) at 10uM” value is -22.1%.

For the compound `CN(CC(=O)O/N=C(\N)c1ccc([N+](=O)[O-])cc1)S(=O)(=O)c1ccc2ccccc2c1`, the “hERG current change (%, negative = inhibition) at 10uM” value stood at -12.6%.

For `Cc1ccc(NC(=O)COC(=O)CCc2ccc(S(=O)(=O)N3CCOCC3)cc2)cc1F`, the “hERG current change (%, negative = inhibition) at 10uM” value came out at -11%.

`O=C(CCn1c(=O)[nH]c2ccccc2c1=O)NCCCN1CCN(c2cccc(Cl)c2)CC1`: the “hERG current change (%, negative = inhibition) at 10uM” value is -65.4%.

`CCS(=O)(=O)c1ccc(O)c(NC(=O)COc2ccc(Br)cc2)c1`: the “hERG current change (%, negative = inhibition) at 10uM” value is on record as -3.73%.

For `COc1ccc(CNC(=O)C(=O)NCC2CCCO2)cc1` (centres unmarked), the “hERG current change (%, negative = inhibition) at 10uM” value is 9.7%.

For `CCc1nc2c(c(=O)c3ccccc3n2C)c(=O)n1C1CCCCCC1`, the “hERG current change (%, negative = inhibition) at 10uM” value is reported as -1.73%.

`O=C1Oc2ccccc2C(=O)/C1=C/N1CCN(c2ccccc2F)CC1`: the “hERG current change (%, negative = inhibition) at 10uM” value is on record as -0.353%.

In the case of `Cc1cc(=O)cc(C)n1-c1ccc(Br)cc1`, the “hERG current change (%, negative = inhibition) at 10uM” value stood at 12.1%.

For `COc1cc(-c2nnc(COC(=O)c3ccc(C)o3)o2)cc(OC)c1OC`, the “hERG current change (%, negative = inhibition) at 10uM” value is 7.46%.

As to `O=S(=O)(NC1CCCCC1)c1cccc(-c2nnc(-c3ccccc3)o2)c1`, the “hERG current change (%, negative = inhibition) at 10uM” value is reported as -36.4%.

Consider `Cc1ccc2nc(NCc3ccc(F)cc3)c3nncn3c2c1`, for which the “hERG current change (%, negative = inhibition) at 10uM” value is 2.23%.

Turning to `C=CCSc1nc(=O)n2ccc(C)cc2n1`, the “hERG current change (%, negative = inhibition) at 10uM” value is -22.9%.

On to `CN(C)CCCNCCCNC(=O)/C(=N\O)c1ccccc1`, for which the “hERG current change (%, negative = inhibition) at 10uM” value is 6.64%.

In the case of `Cl.c1ccc2c(c1)nc(N1CCCCC1)c1ccccc12`, the “hERG current change (%, negative = inhibition) at 10uM” value was -2.67%.

With `O=C(NC1CCCCC1)c1ccccc1NC(=O)C1CC(=O)N(c2ccccc2)C1` (centres unmarked), the “hERG current change (%, negative = inhibition) at 10uM” value was -76.8%.

For `CCCCn1c(N2CCC(Cc3ccccc3)CC2)nc2c1c(=O)[nH]c(=O)n2C`, the “hERG current change (%, negative = inhibition) at 10uM” value was found to be -49.4%.

On to `COC(=O)CSc1[nH]c2ccc(Br)cc2c1[N+](=O)[O-]`, for which the “hERG current change (%, negative = inhibition) at 10uM” value is 16.7%.

As for `COc1ccccc1/C=N/NC(=O)CC(=O)NCCc1ccccc1`, the “hERG current change (%, negative = inhibition) at 10uM” value is reported as 12.1%.

`COc1ccc(NC(=O)CN2CCN(S(=O)(=O)c3ccc(F)cc3)CC2)cc1Cl`: the “hERG current change (%, negative = inhibition) at 10uM” value was determined as -1.67%.

`Cc1ccc(C)c(CN2CCC(CNC(=O)Nc3ccc(C)c(F)c3)CC2)c1`: the “hERG current change (%, negative = inhibition) at 10uM” value is -27.5%.

With `CC(C)CC(=O)N1CCN(c2ccc([N+](=O)[O-])cc2Cl)CC1`, the “hERG current change (%, negative = inhibition) at 10uM” value was -59.9%.

As to `CC(C)(C)c1cc(C(F)(F)F)c(C#N)c(=O)[nH]1`, the “hERG current change (%, negative = inhibition) at 10uM” value is 25%.

Turning to `O=C1Nc2ccc(Br)cc2C(c2ccc(Cl)cc2)=NC1O` (centres unmarked), the “hERG current change (%, negative = inhibition) at 10uM” value is listed as -56.5%.

For the compound `COc1cccc(CNC(=O)C2CCN(Cc3cnn(-c4ccccc4)c3-n3cccc3)CC2)c1`, the “hERG current change (%, negative = inhibition) at 10uM” value is listed as -71.3%.

Turning to `Cc1cccc(Cn2c(SCCN3CCOCC3)nc3c2c(=O)n(C)c(=O)n3C)c1`, the “hERG current change (%, negative = inhibition) at 10uM” value was found to be -26.2%.

Take `O=C(CSc1nnc(-c2ccc(F)cc2)o1)Nc1ccc(S(=O)(=O)N2CCCC2)cc1`: the “hERG current change (%, negative = inhibition) at 10uM” value is reported as -2.73%.

`COCc1nnc(NC(=O)c2ccc(S(=O)(=O)N(CC(C)C)CC(C)C)cc2)o1`: the “hERG current change (%, negative = inhibition) at 10uM” value is -7.19%.

For the compound `Cc1cc(S(=O)(=O)NCC(c2ccc(F)cc2)N2CCN(C)CC2)ccc1F` (centres unmarked), the “hERG current change (%, negative = inhibition) at 10uM” value is recorded as -68.4%.

Consider `Cc1sc2ncnc(N3CCC(C(=O)NNC(=O)COc4cccc(C(F)(F)F)c4)CC3)c2c1C`, for which the “hERG current change (%, negative = inhibition) at 10uM” value is -40%.

With `Cl.O=C(c1ccccc1)N1CCN(CC(O)COc2cccc3ccccc23)CC1` (centres unmarked), the “hERG current change (%, negative = inhibition) at 10uM” value is -28.1%.

In the case of `COc1ccc(NC(=O)COC(=O)CCNS(=O)(=O)c2ccccc2)cc1OC`, the “hERG current change (%, negative = inhibition) at 10uM” value is listed as 23.2%.

As for `CC1(C)CC(=O)C=C(N2CCNCC2)C1`, the “hERG current change (%, negative = inhibition) at 10uM” value was determined as 14.9%.

In the case of `CCOC(=O)c1ccc(NC(=O)c2cn(CCC#N)nc2-c2ccc3c(c2)OCCO3)cc1`, the “hERG current change (%, negative = inhibition) at 10uM” value is on record as -4.59%.

Take `O=C(CSc1ccsc1[N+](=O)[O-])NCCc1ccccc1`: the “hERG current change (%, negative = inhibition) at 10uM” value is recorded as 2.6%.

For `O=C(CCNC(=O)c1ccc([N+](=O)[O-])cc1)Nc1cccc(S(=O)(=O)N2CCOCC2)c1`, the “hERG current change (%, negative = inhibition) at 10uM” value is recorded as -31.7%.

As to `CCCCCCCNC(=O)CN1N=C(c2ccc(C)cc2)CCC1=O`, the “hERG current change (%, negative = inhibition) at 10uM” value was -67.8%.

Turning to `Cc1cccn2c(=O)nc(SCC(=O)N3CCC(Cc4ccccc4)CC3)nc12`, the “hERG current change (%, negative = inhibition) at 10uM” value was -78.9%.

For the compound `Cc1cccc(N2CC(C)Cn3c2nc2c3c(=O)[nH]c(=O)n2C)c1` (centres unmarked), the “hERG current change (%, negative = inhibition) at 10uM” value is -0.757%.

As to `CC(C)c1ccccc1NS(=O)(=O)c1cccs1`, the “hERG current change (%, negative = inhibition) at 10uM” value is on record as 17.8%.

Turning to `COc1ccc(NC(=O)CS(=O)CC(=O)Nc2ccc(OC)c(OC)c2)cc1` (centres unmarked), the “hERG current change (%, negative = inhibition) at 10uM” value is 10.9%.

As for `O=C(COc1ccccc1)Nc1nc(-c2cccs2)cs1`, the “hERG current change (%, negative = inhibition) at 10uM” value is 5.72%.

With `O=C(CSc1ccc(Cl)cc1)Nc1ccccc1N1CCN(C(=O)c2ccc(Cl)cc2)CC1`, the “hERG current change (%, negative = inhibition) at 10uM” value is -10.7%.

For `CC(CC(=O)N1CCN(S(=O)(=O)c2ccccc2)CC1)n1cncn1` (centres unmarked), the “hERG current change (%, negative = inhibition) at 10uM” value is on record as 20.1%.

Take `Cc1ccc(-c2nc(CSCC(=O)N3CCN(C(=O)c4ccco4)CC3)c(C)o2)cc1`: the “hERG current change (%, negative = inhibition) at 10uM” value was -32.7%.
